Legend:
Assay in all cases: DAPPL (digital affinity profiling via proximity ligation, sequencing); 10 mM Tris-HCl pH 7.5, 50 mM NaCl, 1 mM DTT, 4% glycerol, room temperature, 30 min; GST-TFs on glutathione beads, 16-mer random dsDNA library, 0.1% formaldehyde crosslink after washing; high values mean tight binding
Details in all cases: protein: recombinant; tags: N-terminal GST; dsDNA, one strand shown
FLI1 = target: T1, FLI1 (Homo sapiens, UniProt Q01543 1-452)
T1 sequence: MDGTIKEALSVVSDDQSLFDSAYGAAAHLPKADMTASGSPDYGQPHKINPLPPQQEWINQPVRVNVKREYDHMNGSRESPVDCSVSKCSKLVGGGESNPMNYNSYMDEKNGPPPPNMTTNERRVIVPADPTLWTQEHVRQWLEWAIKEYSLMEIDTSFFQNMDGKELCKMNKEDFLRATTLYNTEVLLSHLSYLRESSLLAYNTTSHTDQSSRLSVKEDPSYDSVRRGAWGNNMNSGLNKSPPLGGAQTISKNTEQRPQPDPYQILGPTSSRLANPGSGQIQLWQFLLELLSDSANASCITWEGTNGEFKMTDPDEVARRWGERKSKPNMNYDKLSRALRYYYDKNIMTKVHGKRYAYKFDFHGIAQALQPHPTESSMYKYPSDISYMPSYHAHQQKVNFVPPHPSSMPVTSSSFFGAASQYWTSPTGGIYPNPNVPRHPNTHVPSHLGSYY
Summary of the method: (§1)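 Pools were built from human transcription factors expressed in yeast as GST fusions, captured on glutathione beads and DNA-barcoded, along with a tag-only sample. Incubation with 200 nmole of a 16-mer random double-stranded DNA library lasted 30 min at room temperature in Tris/NaCl/DTT/glycerol buffer, and was followed by washing, 0.1% formaldehyde crosslinking, proximity ligation, PCR amplification and Illumina NextSeq500 sequencing. Binding signal is the quotient of each hexamer's read frequency for a factor and its frequency for the tag-only sample.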

ELK1 = target: T2, ELK1 (Homo sapiens, UniProt P19419 1-428)
T2 sequence: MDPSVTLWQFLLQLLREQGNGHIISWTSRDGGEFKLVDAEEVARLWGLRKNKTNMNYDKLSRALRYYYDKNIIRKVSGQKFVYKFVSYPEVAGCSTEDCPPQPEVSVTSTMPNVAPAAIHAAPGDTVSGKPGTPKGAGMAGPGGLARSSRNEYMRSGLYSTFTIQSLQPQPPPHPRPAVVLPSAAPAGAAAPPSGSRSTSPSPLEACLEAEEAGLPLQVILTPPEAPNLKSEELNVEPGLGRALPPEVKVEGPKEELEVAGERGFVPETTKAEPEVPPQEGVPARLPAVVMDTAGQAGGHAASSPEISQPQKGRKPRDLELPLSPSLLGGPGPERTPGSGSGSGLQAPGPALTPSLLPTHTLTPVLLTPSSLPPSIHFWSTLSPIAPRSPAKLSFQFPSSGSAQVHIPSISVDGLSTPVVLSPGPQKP
Summary of the method: as §1

GABPA = target: T3, GABPA (Homo sapiens, UniProt Q06546 1-454)
T3 sequence: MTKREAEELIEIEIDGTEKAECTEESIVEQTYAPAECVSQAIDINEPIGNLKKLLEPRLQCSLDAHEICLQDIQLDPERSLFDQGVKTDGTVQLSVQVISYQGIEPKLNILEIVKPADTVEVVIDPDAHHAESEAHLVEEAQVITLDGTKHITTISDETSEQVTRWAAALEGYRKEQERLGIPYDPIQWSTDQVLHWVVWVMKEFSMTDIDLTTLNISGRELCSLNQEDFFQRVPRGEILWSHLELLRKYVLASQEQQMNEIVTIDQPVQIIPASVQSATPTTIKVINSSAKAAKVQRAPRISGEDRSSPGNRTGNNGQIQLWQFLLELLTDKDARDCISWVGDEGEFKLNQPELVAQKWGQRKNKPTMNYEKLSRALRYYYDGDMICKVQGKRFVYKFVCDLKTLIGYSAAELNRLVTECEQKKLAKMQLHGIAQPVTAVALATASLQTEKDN
Summary of the method: as §1

ERG = target: T4, ERG (Homo sapiens, UniProt P11308 1-479)
T4 sequence: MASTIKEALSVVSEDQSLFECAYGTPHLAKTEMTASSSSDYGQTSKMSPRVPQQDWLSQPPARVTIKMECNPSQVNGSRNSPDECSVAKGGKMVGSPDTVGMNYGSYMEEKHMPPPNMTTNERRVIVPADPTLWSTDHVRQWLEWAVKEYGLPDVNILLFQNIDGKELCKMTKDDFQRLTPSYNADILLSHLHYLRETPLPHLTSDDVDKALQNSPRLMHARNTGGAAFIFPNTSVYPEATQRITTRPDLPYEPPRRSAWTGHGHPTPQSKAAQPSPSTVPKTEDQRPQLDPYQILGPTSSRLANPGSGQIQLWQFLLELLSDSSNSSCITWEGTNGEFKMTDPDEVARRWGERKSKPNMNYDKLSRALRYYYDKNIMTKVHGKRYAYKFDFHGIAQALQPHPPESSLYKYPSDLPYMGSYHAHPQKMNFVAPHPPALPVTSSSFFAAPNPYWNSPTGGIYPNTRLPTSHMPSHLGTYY
Summary of the method: as §1

ELF1 = ELF1 (Homo sapiens, UniProt P32519 1-619)
ELF1, sequence (P32519 whole entry): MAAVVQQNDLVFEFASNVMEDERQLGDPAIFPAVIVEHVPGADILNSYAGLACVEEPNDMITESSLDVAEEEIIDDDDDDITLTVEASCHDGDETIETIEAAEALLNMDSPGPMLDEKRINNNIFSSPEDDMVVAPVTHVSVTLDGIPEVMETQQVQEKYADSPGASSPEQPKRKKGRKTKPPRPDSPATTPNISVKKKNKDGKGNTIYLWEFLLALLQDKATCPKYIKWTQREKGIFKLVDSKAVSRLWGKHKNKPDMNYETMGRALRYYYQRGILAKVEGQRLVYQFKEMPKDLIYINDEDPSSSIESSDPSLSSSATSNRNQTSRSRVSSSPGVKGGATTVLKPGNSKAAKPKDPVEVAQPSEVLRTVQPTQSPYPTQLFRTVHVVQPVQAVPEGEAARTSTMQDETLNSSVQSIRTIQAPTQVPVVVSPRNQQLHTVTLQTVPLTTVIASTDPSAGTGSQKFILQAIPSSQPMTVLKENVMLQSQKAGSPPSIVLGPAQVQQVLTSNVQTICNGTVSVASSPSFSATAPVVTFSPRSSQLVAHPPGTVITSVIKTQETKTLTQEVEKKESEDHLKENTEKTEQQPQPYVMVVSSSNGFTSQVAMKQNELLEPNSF
Summary of the method: as §1

EHF = target: T5, EHF (Homo sapiens, UniProt Q9NZC4 1-300)
T5 sequence: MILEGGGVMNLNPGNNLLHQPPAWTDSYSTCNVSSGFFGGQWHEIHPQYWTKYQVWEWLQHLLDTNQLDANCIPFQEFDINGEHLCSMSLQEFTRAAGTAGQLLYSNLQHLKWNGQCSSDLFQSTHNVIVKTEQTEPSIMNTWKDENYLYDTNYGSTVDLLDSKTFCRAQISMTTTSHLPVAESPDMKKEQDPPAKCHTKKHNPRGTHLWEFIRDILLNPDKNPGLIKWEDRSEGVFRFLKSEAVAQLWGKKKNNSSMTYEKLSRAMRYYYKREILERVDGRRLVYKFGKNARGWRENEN
Summary of the method: as §1

SPI1 = SPI1 (Homo sapiens, UniProt P17947 1-270)
Summary of the method: as §1

SPIB = SPIB (Homo sapiens, UniProt Q01892 1-262)
SPIB, sequence (Q01892 whole entry): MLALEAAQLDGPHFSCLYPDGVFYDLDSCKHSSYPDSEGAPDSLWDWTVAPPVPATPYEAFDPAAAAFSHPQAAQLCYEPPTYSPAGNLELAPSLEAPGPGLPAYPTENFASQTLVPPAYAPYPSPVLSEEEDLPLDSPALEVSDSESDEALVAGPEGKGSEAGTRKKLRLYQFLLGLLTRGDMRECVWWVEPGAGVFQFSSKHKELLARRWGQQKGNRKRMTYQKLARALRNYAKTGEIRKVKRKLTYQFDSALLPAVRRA
Summary of the method: as §1

ELK3 = target: T6, ELK3 (Homo sapiens, UniProt P41970 1-407)
T6 sequence: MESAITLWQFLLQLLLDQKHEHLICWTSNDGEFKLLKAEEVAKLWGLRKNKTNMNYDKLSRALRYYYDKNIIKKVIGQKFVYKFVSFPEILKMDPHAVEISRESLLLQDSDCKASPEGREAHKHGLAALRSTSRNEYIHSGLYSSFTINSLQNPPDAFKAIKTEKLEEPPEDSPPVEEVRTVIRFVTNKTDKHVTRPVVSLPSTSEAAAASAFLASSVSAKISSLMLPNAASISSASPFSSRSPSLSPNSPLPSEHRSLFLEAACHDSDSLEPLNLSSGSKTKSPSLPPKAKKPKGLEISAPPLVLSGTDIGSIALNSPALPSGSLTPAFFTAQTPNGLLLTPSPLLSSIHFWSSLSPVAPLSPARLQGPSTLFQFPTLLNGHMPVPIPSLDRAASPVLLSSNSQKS
Summary of the method: as §1

FEV = target: T7, FEV (Homo sapiens, UniProt Q99581 1-238)
T7 sequence: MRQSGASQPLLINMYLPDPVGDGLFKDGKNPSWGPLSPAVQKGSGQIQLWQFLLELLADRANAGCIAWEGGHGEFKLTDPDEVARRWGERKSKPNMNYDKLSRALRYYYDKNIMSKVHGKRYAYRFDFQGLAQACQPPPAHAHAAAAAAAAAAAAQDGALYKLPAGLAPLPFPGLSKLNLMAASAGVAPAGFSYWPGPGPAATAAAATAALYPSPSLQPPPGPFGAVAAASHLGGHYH
Summary of the method: as §1

ETV5 = ETV5 (Homo sapiens, UniProt P41161 1-510)
ETV5, sequence (P41161 whole entry): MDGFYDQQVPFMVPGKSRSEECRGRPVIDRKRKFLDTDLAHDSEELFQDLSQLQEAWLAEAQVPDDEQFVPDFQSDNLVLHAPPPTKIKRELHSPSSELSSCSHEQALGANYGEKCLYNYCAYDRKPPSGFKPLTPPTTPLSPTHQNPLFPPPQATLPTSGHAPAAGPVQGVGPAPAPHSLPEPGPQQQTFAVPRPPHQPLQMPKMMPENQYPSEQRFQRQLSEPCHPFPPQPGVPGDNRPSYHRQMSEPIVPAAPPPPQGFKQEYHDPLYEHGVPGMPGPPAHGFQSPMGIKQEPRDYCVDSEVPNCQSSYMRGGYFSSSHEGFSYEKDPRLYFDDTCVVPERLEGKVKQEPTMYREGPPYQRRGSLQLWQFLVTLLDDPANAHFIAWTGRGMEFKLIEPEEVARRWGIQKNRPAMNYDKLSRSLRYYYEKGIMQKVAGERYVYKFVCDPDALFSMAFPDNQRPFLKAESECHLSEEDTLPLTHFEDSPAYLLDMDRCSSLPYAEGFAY
Summary of the method: as §1

SPIC = target: T8, SPIC (Homo sapiens, UniProt Q8N5J4 1-248)
T8 sequence: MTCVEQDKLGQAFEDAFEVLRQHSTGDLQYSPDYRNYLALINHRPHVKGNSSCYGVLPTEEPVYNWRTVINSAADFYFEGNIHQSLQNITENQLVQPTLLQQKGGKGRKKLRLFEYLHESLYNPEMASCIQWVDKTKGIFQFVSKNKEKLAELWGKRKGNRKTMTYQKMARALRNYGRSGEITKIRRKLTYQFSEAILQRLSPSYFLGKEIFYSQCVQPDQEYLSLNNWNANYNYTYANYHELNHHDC
Summary of the method: as §1

ELF4 = ELF4 (Homo sapiens, UniProt Q99607 1-663)
ELF4, sequence (Q99607 whole entry): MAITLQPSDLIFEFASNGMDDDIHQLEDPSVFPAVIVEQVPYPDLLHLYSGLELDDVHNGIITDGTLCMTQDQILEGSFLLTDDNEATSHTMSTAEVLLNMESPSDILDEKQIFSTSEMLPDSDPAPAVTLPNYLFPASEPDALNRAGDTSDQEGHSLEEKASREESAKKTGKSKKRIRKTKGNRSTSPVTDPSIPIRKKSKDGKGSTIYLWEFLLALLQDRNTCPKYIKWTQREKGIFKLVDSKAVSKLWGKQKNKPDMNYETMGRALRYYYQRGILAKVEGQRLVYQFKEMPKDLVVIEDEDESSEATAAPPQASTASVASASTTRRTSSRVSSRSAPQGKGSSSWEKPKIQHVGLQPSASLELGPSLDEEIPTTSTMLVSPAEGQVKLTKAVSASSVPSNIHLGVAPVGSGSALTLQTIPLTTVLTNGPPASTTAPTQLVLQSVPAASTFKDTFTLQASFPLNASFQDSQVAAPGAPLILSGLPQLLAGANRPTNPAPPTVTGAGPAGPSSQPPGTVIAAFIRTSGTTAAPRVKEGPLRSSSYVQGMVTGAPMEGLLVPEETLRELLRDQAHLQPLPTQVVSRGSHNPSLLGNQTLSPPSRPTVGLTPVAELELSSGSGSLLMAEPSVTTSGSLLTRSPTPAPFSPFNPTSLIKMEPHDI
Summary of the method: as §1

ELK4 = target: T9, ELK4 (Homo sapiens, UniProt P28324-2 1-405)
T9 sequence: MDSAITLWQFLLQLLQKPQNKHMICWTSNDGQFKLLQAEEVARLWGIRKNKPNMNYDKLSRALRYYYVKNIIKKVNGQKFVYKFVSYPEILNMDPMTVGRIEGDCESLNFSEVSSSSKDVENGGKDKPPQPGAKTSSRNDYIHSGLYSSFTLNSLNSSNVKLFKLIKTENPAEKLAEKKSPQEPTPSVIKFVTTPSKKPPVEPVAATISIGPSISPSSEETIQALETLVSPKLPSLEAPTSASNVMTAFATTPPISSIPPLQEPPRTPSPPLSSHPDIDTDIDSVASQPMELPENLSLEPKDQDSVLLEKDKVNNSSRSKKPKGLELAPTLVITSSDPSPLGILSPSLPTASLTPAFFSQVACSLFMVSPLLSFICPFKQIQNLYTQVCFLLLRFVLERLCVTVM
Summary of the method: as §1

ETV2 = target: T10, ETV2 (Homo sapiens, UniProt O00321 1-342)
T10 sequence: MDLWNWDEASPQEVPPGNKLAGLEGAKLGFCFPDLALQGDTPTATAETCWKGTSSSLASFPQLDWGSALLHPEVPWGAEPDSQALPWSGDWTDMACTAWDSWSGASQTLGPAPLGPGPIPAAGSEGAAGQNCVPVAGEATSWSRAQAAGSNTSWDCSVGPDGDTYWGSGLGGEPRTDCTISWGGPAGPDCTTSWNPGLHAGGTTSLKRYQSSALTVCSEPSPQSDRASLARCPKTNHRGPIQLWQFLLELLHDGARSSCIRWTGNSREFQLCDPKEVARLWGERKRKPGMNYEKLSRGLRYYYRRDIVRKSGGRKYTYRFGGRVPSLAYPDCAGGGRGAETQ
Summary of the method: as §1

ELF3 = target: T11, ELF3 (Homo sapiens, UniProt P78545 1-371)
T11 sequence: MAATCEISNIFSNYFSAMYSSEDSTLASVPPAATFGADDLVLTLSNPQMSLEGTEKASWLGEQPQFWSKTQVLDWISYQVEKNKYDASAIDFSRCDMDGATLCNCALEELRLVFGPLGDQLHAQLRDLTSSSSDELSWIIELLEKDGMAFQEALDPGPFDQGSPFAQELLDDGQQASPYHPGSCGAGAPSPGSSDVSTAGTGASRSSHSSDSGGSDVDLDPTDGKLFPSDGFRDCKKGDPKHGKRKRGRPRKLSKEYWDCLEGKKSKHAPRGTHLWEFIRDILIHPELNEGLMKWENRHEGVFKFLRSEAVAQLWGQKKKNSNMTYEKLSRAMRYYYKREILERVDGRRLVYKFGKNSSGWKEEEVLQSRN
Summary of the method: as §1

ETV1 = ETV1 (Homo sapiens, UniProt P50549 1-477)
ETV1, sequence (P50549 whole entry): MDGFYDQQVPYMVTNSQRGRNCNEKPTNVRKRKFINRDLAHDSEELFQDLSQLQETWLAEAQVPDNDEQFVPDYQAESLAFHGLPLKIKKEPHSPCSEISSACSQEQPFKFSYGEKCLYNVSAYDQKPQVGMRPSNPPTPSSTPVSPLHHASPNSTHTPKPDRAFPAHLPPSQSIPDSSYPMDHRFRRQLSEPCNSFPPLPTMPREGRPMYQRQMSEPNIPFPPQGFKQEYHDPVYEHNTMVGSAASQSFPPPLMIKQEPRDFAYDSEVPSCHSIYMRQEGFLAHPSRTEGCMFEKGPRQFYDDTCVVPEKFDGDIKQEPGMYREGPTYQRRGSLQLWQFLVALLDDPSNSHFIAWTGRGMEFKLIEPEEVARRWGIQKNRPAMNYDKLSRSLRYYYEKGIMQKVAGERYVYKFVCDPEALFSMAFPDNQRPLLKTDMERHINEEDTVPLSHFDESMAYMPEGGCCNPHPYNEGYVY
Summary of the method: as §1

Sequence: GCTTGG
- binding signal (FLI1): 1.19 fold enrichment (6-mer frequency, TF over GST control)
- binding signal (ELK1): 1.15 fold enrichment (6-mer frequency, TF over GST control)
- binding signal (GABPA): 1.12 fold enrichment (6-mer frequency, TF over GST control)
- binding signal (ERG): 1.09 fold enrichment (6-mer frequency, TF over GST control)
- binding signal (ELF1): 1.08 fold enrichment (6-mer frequency, TF over GST control)
- binding signal (EHF): 1.05 fold enrichment (6-mer frequency, TF over GST control)
- binding signal (SPI1): 1.04 fold enrichment (6-mer frequency, TF over GST control)
- binding signal (SPIB): 1.16 fold enrichment (6-mer frequency, TF over GST control)
- binding signal (ELK3): 1.15 fold enrichment (6-mer frequency, TF over GST control)
- binding signal (FEV): 1.03 fold enrichment (6-mer frequency, TF over GST control)
- binding signal (ETV5): 1.02 fold enrichment (6-mer frequency, TF over GST control)
- binding signal (SPIC): 1.03 fold enrichment (6-mer frequency, TF over GST control)
- binding signal (ELF4): 1.07 fold enrichment (6-mer frequency, TF over GST control)
- binding signal (ELK4): 1.11 fold enrichment (6-mer frequency, TF over GST control)
- binding signal (ETV2): 1.07 fold enrichment (6-mer frequency, TF over GST control)
- binding signal (ELF3): 1.14 fold enrichment (6-mer frequency, TF over GST control)
- binding signal (ETV1): 1.22 fold enrichment (6-mer frequency, TF over GST control)
